# Compound activity deposited in PubChem by The Scripps Research Institute Molecular Screening Center.
# A selection: hits, their analogues and other compounds. The true share with any hit is near 2.4%.
# M1 ag – human M1 muscarinic receptor agonists, primary screen, Fluo-8 calcium fluorescence, CHO-K1 cells, HTS; Muscarinic acetylcholine receptor M1 (Homo sapiens), P11229; CHO-K1 hM1, agonist mode; 0% DMSO, 100% acetylcholine EC100; activation, % at 3 µM; 0.33% of 360,000 active; AID 588814, 2011;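 active = activation above the run's mean compound activation plus 3 SD, cut at about 16% in these data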;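 also: peak over basal fluorescence ratio within a 140 s kinetic read after compound addition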
# Target sequence (P11229 whole entry, looked up): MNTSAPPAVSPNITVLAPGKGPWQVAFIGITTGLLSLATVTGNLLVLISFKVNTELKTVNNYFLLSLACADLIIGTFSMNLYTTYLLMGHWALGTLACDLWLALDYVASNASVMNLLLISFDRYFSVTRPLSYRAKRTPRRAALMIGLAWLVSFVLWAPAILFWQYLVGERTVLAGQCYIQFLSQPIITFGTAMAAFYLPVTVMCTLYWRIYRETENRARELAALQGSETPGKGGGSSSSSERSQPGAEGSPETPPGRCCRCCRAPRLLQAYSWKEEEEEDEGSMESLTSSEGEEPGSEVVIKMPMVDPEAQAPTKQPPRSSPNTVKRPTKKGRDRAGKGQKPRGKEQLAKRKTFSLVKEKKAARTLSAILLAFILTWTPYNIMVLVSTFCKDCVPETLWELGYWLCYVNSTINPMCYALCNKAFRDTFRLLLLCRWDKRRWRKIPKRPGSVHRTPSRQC
# CHRM1 PAM – human M1 muscarinic receptor positive allosteric modulators, primary screen, CHO-K1 cells, Fluo-8 calcium fluorescence, 1536-well. AID 588819, 2011. Muscarinic acetylcholine receptor M1 (Homo sapiens), P11229. CHO-K1 hM1, ACh EC20; 0% = ACh EC20, 100% = maximal ACh. activation, % at 3 µM. 0.088% of 360,000 active; in the data active = activation above about 19%, passing the limit was not always enough
# CHRM1 antagonist – human M1 muscarinic receptor antagonists, primary screen, CHO-K1 cells, Fluo-8 calcium fluorescence, 1536-well. Muscarinic acetylcholine receptor M1 (Homo sapiens), P11229. CHO-K1 hM1, ACh EC80 antagonist. inhibition, % at 3 µM. 1.3% of 360,000 active. AID 588852, 2011;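 active = percent inhibition above its own plate's cutoff, namely the mean of that plate's compound wells plus 3 SD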;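 also: peak over basal fluorescence ratio during 140 s after agonist addition; 0% = ACh EC80 plus DMSO and 100% = DMSO alone without agonist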
# M1 PAM parental – nonselective calcium activators in parental CHO-K1 cells, primary screen, counter-screen for M1 PAM project, cell-based, Fluo-8 calcium fluorescence, full deck, 1536-well; AID 602247, 2012; ATP EC20; 0% at ATP EC20, 100% at ATP max; activation, % at 3 µM; 0.02% of 360,000 active;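 active = activation above the run cutoff, the mean activation of all test compounds plus 3 SD, cut at about 40% in these data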;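 also: peak over basal fluorescence ratio in a 140 s read after ATP addition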
# M1 ag parental – counter-screen for M1 agonists: effect in parental CHO-K1 cells | activation, % at 3 µM | Fluo-8 calcium fluorescence; scaled to maximal ATP response, vehicle zero | 0.48% of 360,000 active; in the data active = activation above about 15%;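 also: untransfected CHO-K1 host cells lacking M1 receptor as counterscreen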
# CHO-K1 Ca antag – counter-screen for M1 antagonists: effect in parental CHO-K1 cells | inhibition, % at 3 µM | AID 602250 | 0.6% of 360,000 active | ATP-induced calcium, Fluo-8 fluorescence;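 active = inhibition above a per-plate cutoff, the plate's mean sample inhibition plus 3 SD, cut at about 24% in these data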;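 also: 0% = DMSO plus EC80 ATP and 100% = DMSO alone without ATP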
# Starred values were filed as active, the others as inactive.
SMILES,M1 ag,CHRM1 PAM,CHRM1 antagonist,M1 PAM parental,M1 ag parental,CHO-K1 Ca antag
CN(c1ccccc1)S(=O)(=O)c1cccc(NC(=O)CSc2nncs2)c1,1,-12,31,-7,13,29*
CN(C)c1ccc(CNn2cnnc2SCC(=O)NC(C)(C)C)cc1,-2,-14,42*,9,6,14
CN(c1ccccc1)S(=O)(=O)c1cccc(C(=O)OCC(=O)NCc2ccccc2)c1,-2,-5,-1,-9,8,0
O=C(CC(=O)N/N=C\c1ccccc1)NCCc1ccccc1,0,-10,11,-5,0,1
O=C(c1ccc2snnc2c1)N1CCN(c2ccccc2)CC1,-2,0,2,-6,0,4
COc1ccc(-c2ccnc3cc(C(=O)O)nn23)cc1,-2,-2,3,4,0,1
Cc1ccc(NC(=O)CNC(=O)c2cccc(C)c2)nc1,21*,0,-7,11,0,3
Cc1ccc(OCCCn2c(=O)sc3ccccc32)cc1,-2,-10,17,-10,-1,24*
c1ccc(CN2CCC(N3CCN(Cc4ccc5c(c4)OCO5)CC3)CC2)cc1,-4,-18,24,11,4,-10
CCN(c1ccccc1)S(=O)(=O)c1ccc(C(=O)NCC(c2cccs2)N(C)C)cc1 (configuration not stated),-5,-24,36*,11,7,-10
CN1CCC(OC(=O)COc2ccccc2)CC1,-3,-18,51*,2,0,-2
O=C(N/N=C/c1cc(Br)c(O)c(Br)c1O)c1cccnc1,-3,2,-1,9,0,4
CC1CCCN(C(=O)COC(=O)c2cc(-c3cccs3)nn2-c2ccccc2)C1 (configuration not stated),-6,-25,46*,-29,0,11
Cn1c(=O)c2[nH]c(-c3ccc(S(=O)(=O)O)cc3)nc2n(C)c1=O,29*,-8,-20,7,1,-10
O=C(c1ccc(OC2CCN(CCc3ccccc3)CC2)cc1)N1CCC[C@H]1CO,-6,-3,-4,7,1,-3
COc1cccc(NC(=O)CN(C)C(=O)c2cc(-c3ccccc3)nn2-c2ccccc2)c1,-1,24*,-28,16,0,-14
CN1CCC=C(C(=O)N2c3ccccc3Sc3ccc(Cl)cc32)C1,-8,-27,101*,-20,1,12
CCN(CC)S(=O)(=O)c1cc(NC(=O)c2ccc(Br)s2)ccc1C,-3,-15,9,-6,3,36*
CC(CCc1ccccc1)NC(=O)c1ccc(Cl)nc1 (configuration not stated),-3,-3,2,9,1,-6
Cc1ccc(C=Nc2cc([N+](=O)[O-])ccc2C)s1,-5,2,3,-15,0,24*
Cc1ccc(-n2ncc3c2CC(C)(C)CC3NC(=O)c2ccc[n+]([O-])c2)cc1 (configuration not stated),-4,3,-6,0,0,-2
CCOc1ccc(OCC)c(NC(=O)CCCN2C(=S)NC(C)(C)CC2C)c1 (configuration not stated),-7,1,2,16,0,-10
COc1ccc(C)cc1N/C(N)=N/c1nc(C)cc(C)n1,-11,7,-8,24,3,-11
N#CC1=C(N)OC2=C(C(=O)CCC2)C1c1cc2c(cc1Cl)OCO2 (configuration not stated),-7,7,-8,-24,0,24*
COC(=O)Cc1ccc(OC2(C)CCN(Cc3ccccc3)C2)cc1 (configuration not stated),-6,-26,53*,16,1,-10
SMILES,M1 ag,CHRM1 PAM,CHRM1 antagonist,M1 PAM parental,M1 ag parental,CHO-K1 Ca antag
O=C(CSc1c2c(nc3ccc(Cl)cc13)CCCC2)NCCCN1CCOCC1,-9,-26,98*,-14,0,15
C[C@H](CO)N1C[C@H](C)[C@@H](CN(C)S(=O)(=O)c2cccs2)Oc2ccc(NC(=O)Cn3cnnn3)cc2C1=O,-10,-22,26*,14,0,-9
CC(C)c1cc(-c2cc(C(=O)NCc3ccccc3)on2)nc(NCC2CC2)n1,29*,6,34*,-13,9,14
C[C@H](CO)N1C[C@H](C)[C@@H](CN(C)Cc2ccc(O)cc2)OCc2cnnn2CCCC1=O,-7,0,-8,-6,0,2
Cc1ccccc1Nc1nnc(SCc2cc([N+](=O)[O-])cc3c2OCOC3)s1,-8,-22,41*,7,3,3
O=C(NCC(=O)N(CC1CCCO1)C(C(=O)NC1CCCCC1)c1ccccc1)c1cccs1 (configuration not stated),-1,7,-20,12,1,-11
CCC1Sc2ccccc2N(CC(=O)NC2CCCC2)C1=O (configuration not stated),-9,-4,4,11,0,0
CC(C)(C)C(=O)NC(=S)NNC(=O)c1ccc(-c2ccccc2)cc1,115*,-24,103*,-26,107*,95*
C[C@H](CO)N1C[C@H](C)[C@@H](CN(C)S(=O)(=O)c2ccccc2)Oc2ccc(NC(=O)C3CCCCC3)cc2C1=O,-11,-8,7,5,0,-6
O=[N+]([O-])c1ccc(NC(=S)NCCc2ccc(Cl)cc2)cc1,1,-11,35*,12,8,14
Brc1ccc2c(c1)OCCOCCOc1cc(Br)ccc1OCCOCCOCCO2,-3,-21,39*,12,11,-10
OC1(C#CCN2CCCC2)c2ccccc2-c2ccccc21,-9,-25,85*,18,0,-11
COc1ccc(NC(=O)/C(C#N)=C\c2ccc(N3CCOCC3)o2)cc1,69*,-36,31*,-20,54*,35*
CCC(=O)c1ccc(OCC(=O)N(Cc2nnc(-c3ccccc3Cl)o2)C2CC2)cc1,-6,5,-10,15,3,-11
CN1CCN(c2nnc(-c3ccccc3)c(-c3ccccc3)n2)CC1,-9,-20,39*,-13,0,6
